Pf Dd2 inh = Plasmodium falciparum Dd2 growth inhibition; P. falciparum Dd2 growth, SYBR Green, 72 h; Potency, µM (titrated, usually from 28.9 µM), without a hit: top-dose activity, negative = inhibition, most hits filed as inhibitors; 4.3% of 120,000 active; AID 1347417; active = well fitted inhibition curve with a large enough effect;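 also: plate controls were DMSO vehicle for no effect and reference drug for full effect; nearly all actives have a fitted effect of over 65% in size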
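Infected erythrocytes (Dd2, 0.3% parasitemia, 2.5% hematocrit final) are added to compound in RPMI-1640/Albumax II medium, grown 72 h at 37C in low oxygen, then lysed with saponin/Triton-X containing SYBR Green and read by fluorescence.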
Starred values were filed as active, the others as inactive; i = inactive; [ ] = remark or other dose. The entries come from a sample that favours hits as a whole. Potency is read from the fitted curve at half-maximal effect.

SMILES | Pf Dd2 inh
CC(C)N1C[C@H](O)C[C@H]1c1nc(-c2ccc(F)cc2)no1 | i
CC(C)(Oc1nn(CC2CCOCC2)c2ccccc12)C(=O)NCC1CCOCC1 | 37%[44.1 µM]
Cc1c(C)n(C)c2ccc(C(=O)NCCCN3CCCCC3)cc12 | i
CNC(=O)C(C)N(C)C(=O)c1coc(COc2ccc3ccc(OC)cc3c2)n1 (centres undefined) | -8%
Cc1ccsc1CN(Cc1ccc(CN(C)S(C)(=O)=O)o1)CC(C)C | 8.9µM*
Cc1ccccc1-c1cc(O)c2c(c1)CN(C(=O)C1CCNCC1)CCO2 | -25%
COc1ccc(F)c(CN2CCCC3(CCN(C(=O)c4ccsc4)C3)C2)c1 (centres undefined) | 8%
COc1ccc(C(=O)N2[C@@H]3CC[C@H]2CC(NC(=O)c2ccc(F)cc2)C3)cc1OC (some centres undefined) | i
COc1ccc(OC)c(CN2CCOc3ccc(C(=O)NCc4ccc(C)cc4)cc3C2)c1 | -9%
CC(C)c1ccc(NC(=O)N2CCN(c3ccc(Cl)c(Cl)c3)CC2)cc1 | 4%
COCc1noc([C@@H]2CC(F)(F)CN2C(=O)C(C)C)n1 | 51%
Cc1ccc(NC(=O)Cn2cccc2-c2nc(-c3ccc(F)cc3)no2)c(Cl)c1 | i
CCc1ccc(-c2nc(CSCC(=O)N3CCN(c4ccc(F)cc4)CC3)c(C)o2)cc1 | i
Cc1nnc(-c2cc(N3C[C@@H](C)O[C@@H](C)C3)ccn2)n1C1CCCCC1 | i
Cc1cc(C)c(CNC(=O)c2nc(-c3cccc(N4CCOCC4)c3)cc3[nH]ccc23)c(=O)[nH]1 | 8.9µM*
Cc1ccccc1Nc1nnc(-c2ccc(C)c(S(=O)(=O)N3CCN(C)CC3)c2)c2ccccc12 | 40%
O=C(Cn1cccc1-c1nc(-c2ccc(F)cc2)no1)Nc1ccc(F)c(F)c1 | i
CCCCNC(=O)C1CCN(Cc2nc(-c3ccc(OC)c(OC)c3)oc2C)CC1 | -4%
O=C1NCCOCCN(C(=O)c2ccc3ccccc3n2)[C@H]2CCC[C@@H]12 | 23%
Cc1ccc(NC(=O)Cn2c(C)cc3nc4n(c(=O)c32)CCCCC4)cc1Cl | i
CCCOc1ccc(-c2nc3ccc(-c4ccc(OC)c(OC)c4OC)cc3o2)cc1 | 10µM*
O=C(NCc1ccco1)c1ccc2c(c1)N(Cc1ccc(Cl)cc1)C(=O)c1ccccc1S2(=O)=O | i
OC[C@H]1CCN(Cc2cn(-c3ccccc3)nc2-c2ccncc2)C[C@@H]1O | -30%
COc1ccc(CN[C@H]2C[C@@H](Cc3cc(CN4CCOCC4)on3)C2(C)C)cc1 | -29%[44.1 µM]
CN(Cc1ccc(-c2ccccc2)cc1)Cc1cccc(F)c1 | -11%[44.1 µM]
SMILES | Pf Dd2 inh
CNCc1ccccc1-c1ccccc1 | 11µM*
Cc1ccc(CNC(=O)c2cc3c(N(C)Cc4ccccc4)nc(C)cn3n2)cc1 | i
COc1ccc(/C=C/C(=O)Nc2ccc3nc4c(c(Nc5ccccc5OC)c3c2)CCCC4)cc1 | 1.3µM*
Cc1noc(C)c1S(=O)(=O)N1CC(N(CC(C)C)C2CCOCC2)C1 | -25%
CCCN(CCC)C(=O)C1CCN(c2ncnc3c2nc2n3CCCCC2)CC1 | -20%
Fc1ccc(CCNc2nccc(-c3cccnc3)n2)cc1 | -27%
CCOc1ccc(-c2cc3nc(C4CCN(C(=O)OC(C)(C)C)CC4)c(C(=O)Nc4cc(OC)ccc4OC)cn3n2)cc1 | 4µM*
COc1cccc(C(=O)N2CCC[C@H]2c2nc(-c3ccccc3Cl)no2)c1 | i
Cn1cccc1C(=O)N1CCN(C(=O)N2CC3CC(C2)[C@H]2CCCC(=O)N2C3)CC1 (some centres undefined) | -4%
Cc1ccc(/C=C(\C#N)c2nc3ccccc3c(=O)[nH]2)cc1 | 13%
Cc1cccc(CC(=O)N2CCC(Nc3cccn4ncnc34)CC2)c1 | 11µM*
CCC(CO)N(Cc1ccc(C)s1)C(=O)c1cn(CCN)nn1 (centres undefined) | -12%
COc1ccc2nc(C[C@@H]3C[C@@H](C(C)C)[C@H](CNC(=O)NC4CCCCC4)C=C3C)[nH]c2c1 | i
COc1ccc(-c2nc(-c3nnn4c3COC(c3ccc(C)cc3)C4)no2)cn1 (centres undefined) | i
O=C1NCc2ccccc2CC12CCCN2Cc1ccccc1Cl (centres undefined) | -22%
CC1=C(C(=O)Nc2cccnc2)C(c2ccccc2Cl)n2nc(-c3ccccc3)nc2N1 (centres undefined) | -7%
CCOC(=O)c1cc(-c2ccccc2)n(CCC(=O)Nc2ccc(Cl)c(C(F)(F)F)c2)c1C | 2.8µM*
CN1C(=O)CS(=O)(=O)C12CCN(C(=O)c1ccoc1)CC2 | 2%
COc1ccc(-c2cc(C(=O)NCc3ccc(C)cc3)c3cc(C(C)C)ccc3n2)cc1 | 27%
O=S(=O)(c1ccccc1Cl)N1CCCC(CO)(Cc2cccc(Cl)c2)C1 (centres undefined) | -21%
CCOC(=O)c1ccc(NC(=O)CC2Nc3cccc4cccc(c34)NC2=O)cc1 (centres undefined) | 10µM*
Cc1nnc([C@@H]2CC(F)(F)CN2C(=O)c2ccc3c(c2)OCO3)o1 | 8%
Cc1cn2nc(C(=O)NCCCc3ccccc3)cc2c(=O)[nH]1 | 7.9µM*
FC(F)(F)CN1C2CCC1CN(c1cncc(Cl)c1)C2 | -8%
CCOc1ccc(-c2nnc3n2CCCC3)cc1OCC | 18%
SMILES | Pf Dd2 inh
O=C(NCCCc1ccccc1)c1ccc(N2CC3CC(C2)[C@H]2CCCC(=O)N2C3)nc1 (some centres undefined) | -15%
Cc1noc(C)c1C(=O)N1CCC2(CC1)CN(C(=O)c1ccc(Cl)cc1)CCO2 | 32%
CCCNC(=O)C1CCN(c2ncnc3c2nc2n3CCCCC2)CC1 | -9%
CN(C)c1ccc(CN2CCC3(CC2)C(=NC2CCCCC2)NC(=O)N3c2cccnc2)cc1 | 7%
COc1ccccc1CCC(=O)N1CCC(Cc2nncn2C)CC1 | -8%
O=C(NC1CC(=O)N(c2cccc(F)c2)C1)c1ccc(S(=O)(=O)N2CCOCC2)cc1 (centres undefined) | 40%
CN(C)[C@@H]1CN(C(=O)Cc2ccc(Cl)cc2)C[C@H]1CO | -12%
COCCNC(=O)N1CCc2n[nH]c(=O)n2CC1 | -3%
COCCCNC(=O)c1ccc(Cn2c(=O)c3ccccc3n(Cc3ccc(Cl)cc3)c2=O)cc1 | -18%
O=C(NC[C@H]1O[C@@H](CO)[C@@H](O)[C@H]1N1CCCCC1)Nc1ccccc1 | -14%[44.1 µM]
CCOC(=O)c1c(NC(=O)c2cc3ccccc3c(=O)o2)sc2c1CCC(C)C2 (centres undefined) | 34%
Cc1ccc(C)c(C(=O)N2CCC3(CC2)N=C(c2ccccc2)NO3)c1 | i
O=C(c1cc(C2CC2)[nH]n1)N1CCC2(CC1)NC(=O)N(c1ccc(F)cc1)N2 | 23%
Fc1ccc(-c2ccc3ncc(Nc4ccnc(N5CCOCC5)c4)n3n2)cc1 | 0.56µM*
Cc1ccc(CC(=O)N2CCC(c3n[nH]c(=O)n3-c3ccccc3)CC2)cc1 | i
CCc1cc(C2CCCN2C(=O)c2cccs2)on1 (centres undefined) | -9%
CN(C)CCCOc1ccc(-c2cnc(N)cn2)cn1 | 2%
Cc1ccc(C(=O)N2CCCC3(CCNCC3)CC2)cc1Cl | -14%
Cc1ccc(CNC(=O)CCc2cn(Cc3ccc(C)cc3)c3ccccc23)cc1 | -22%
COC(=O)[C@H]1CN(C(=O)c2cccnc2)CCN1C(=O)N1CCOCC1 | 16%[44.1 µM]
COC(=O)CC(=O)CSc1nc2cc(C(=O)NCC(C)C)ccc2c(=O)n1CCc1ccccc1 | 11µM*
COc1cccc(C(=O)N2CCc3nc(C)nc(-c4ccc(O)cc4)c3C2)c1 | i

Assay outcomes (PubChem)
